Results from PubChem BioAssay AID624305 (National Center for Advancing Translational Sciences (NCATS), 2012).
Results filed as inconclusive are left out. Values without a mark were called inactive. The source made the active and inactive calls. The call rests on the fitted dose curve; in most records, active means well fitted activation curve with a large enough effect; inconclusive means small, poorly fitted or top-dose-only effect; inactive means no such curve, though single readings can be large or run the other way.

Assay: qHTS assay for re-activators of p53 using a Luc reporter: Hit Validation; further: nearly all actives have a fitted effect of over 75% in size; on activation: 0% is about no effect
Settings: p53-responsive luciferase reporter cells, luminescence, H1299 line expressing heat-sensitive Ala138Val p53; series mostly up to 46.1 µM; activation: at the top concentration
Summary of the method: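 H1299 (p53-null) cells stably carrying p53-A138V and a BP100-luciferase reporter, 1000 cells/well, treated 24 h at 37 deg C. Compounds at several concentrations, 1:5 dilution; nocodazole control; luminescence read after 10 min with detection reagent.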
Potency means the concentration at half of the fitted maximal effect.

| Compound | Potency | activation [%] |
| --- | --- | --- |
| NC(N)=Nc1nc(C2COc3ccccc3O2)cs1 (configuration not stated) | 4110 nM (active) |  |
| N#Cc1cccc(N=Cc2c(O)ccc3ccccc23)c1 |  | -9.9 |
| C=CCn1c(C)cc(C(=O)COC(=O)c2ccc(N)c([N+](=O)[O-])c2)c1C | 411 nM (active) |  |
| N#C/C(=C/c1cccnc1)c1ccccc1 |  | -12 |
| O=C(Nc1ccc2c(c1)CCC2)c1ccccc1 | 411 nM (active) |  |
| Nc1cccc(-c2nc3ccc(C(=O)c4ccccc4)cc3[nH]2)c1 | 2060 nM (active) |  |
| CCc1ccc(OCC(=O)NC(NC(=S)Nc2ccccc2C)C(Cl)(Cl)Cl)cc1 (configuration not stated) |  | 39.1 |
| CN(C(=O)NC(=O)C1=C(N2CCOCC2)/C(=C/c2ccccc2)CC1)S(C)(=O)=O |  | 32.3 |
| O=C(N/N=C/C1C(c2ccccc2)C1(Cl)Cl)c1cccc(Cl)c1 (configuration not stated) |  | -6.77 |
| CC1(C)NC(=O)N(CC(=O)N2CCN(S(=O)(=O)c3ccccc3C(F)(F)F)CC2)C1=O |  | 16.7 |
| CCOCCCNc1nc2c([nH]1)c(=O)n(C)c(=O)n2C |  | 6.25 |
| O=C(CN1C(=O)COc2ccccc21)Nc1ccc(F)cc1 |  | 42.2 |
| Cc1ccc2cc3cc(C(=O)N4CCCCCC4)oc3nc2c1 | 10300 nM (active) |  |
| Cc1cc2nc(-c3ccc(SCC(=O)Nc4ccc(S(=O)(=O)NC5CC5)cc4)nc3)[nH]c2cc1C | 2310 nM (active) |  |
| O=C(O)C1CC(=O)N(c2ccc(Br)cc2)C1 (configuration not stated) |  | -4.17 |
| CC(=O)Nc1ccc(Nc2cc(C)nc3c(-c4ccccc4)cnn23)cc1 | 116 nM (active) |  |
| O=C(Nc1ccccc1Oc1ccccc1)c1cc([N+](=O)[O-])ccc1Cl |  | -29.2 |
